# Data reported in the supplement of paper PMC12282887.
# ± gives the standard deviation of the averaged measurements.
# System: E. coli BW25113 marRABp lux reporter
# Test: promoter activity interaction Z-score (Lux/OD deviation from empty-vector control); higher = stronger promoter induction by the compound
# Experimental: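 E. coli BW25113 (wild type or ΔmarA/ΔsoxS/Δrob) carrying pTU175 luxCDABE promoter reporters was grown in LB in 384-well plates at 37°C with each of 94 compounds at 4 two-fold concentrations, in biological duplicates. Luminescence and OD600 were read every 30 min for 12 h and integrated as AUC over 8 h (0-8 h WT, 1-9 h mutants). Lux AUC was divided by OD AUC; the interaction score is the residual of a Huber robust fit of each promoter against the empty-vector control, then Z-transformed per promoter.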
smiles,measurement,setting,value
C[n+]1ccc(-c2cc[n+](C)cc2)cc1 [Paraquat],promoter activity interaction Z-score,"0.64 µg/ml, genetic background: wild type",0.0393 ± 0.059
same,promoter activity interaction Z-score,"0.64 µg/ml, genetic background: ΔmarA",0.259 ± 0.056
same,promoter activity interaction Z-score,"0.64 µg/ml, genetic background: Δrob",0.471 ± 0.061
same,promoter activity interaction Z-score,"0.64 µg/ml, genetic background: ΔsoxS",0.397 ± 0.44
same,promoter activity interaction Z-score,"1.3 µg/ml, genetic background: wild type",0.123 ± 0.012
same,promoter activity interaction Z-score,"1.3 µg/ml, genetic background: ΔmarA",0.332 ± 0.16
same,promoter activity interaction Z-score,"1.3 µg/ml, genetic background: Δrob",0.857 ± 0.029
same,promoter activity interaction Z-score,"1.3 µg/ml, genetic background: ΔsoxS",0.407 ± 0.47
same,promoter activity interaction Z-score,"2.6 µg/ml, genetic background: wild type",0.508 ± 0.11
same,promoter activity interaction Z-score,"2.6 µg/ml, genetic background: ΔmarA",0.467 ± 0.19
same,promoter activity interaction Z-score,"2.6 µg/ml, genetic background: Δrob",1.16 ± 0.33
same,promoter activity interaction Z-score,"2.6 µg/ml, genetic background: ΔsoxS",0.215 ± 0.34
same,promoter activity interaction Z-score,"5.1 µg/ml, genetic background: wild type",1.52 ± 0.99
same,promoter activity interaction Z-score,"5.1 µg/ml, genetic background: ΔmarA",1.25 ± 0.44
same,promoter activity interaction Z-score,"5.1 µg/ml, genetic background: Δrob",2.54 ± 0.066
same,promoter activity interaction Z-score,"5.1 µg/ml, genetic background: ΔsoxS",0.698 ± 0.45
NCCc1c[nH]c2ccc(O)cc12 [Serotonine],promoter activity interaction Z-score,"13.3 µg/ml, genetic background: wild type",-0.413 ± 0.011
same,promoter activity interaction Z-score,"13.3 µg/ml, genetic background: ΔmarA",-0.686 ± 0.15
same,promoter activity interaction Z-score,"13.3 µg/ml, genetic background: Δrob",-0.419 ± 0.028
same,promoter activity interaction Z-score,"13.3 µg/ml, genetic background: ΔsoxS",-0.41 ± 0.18
same,promoter activity interaction Z-score,"26.6 µg/ml, genetic background: wild type",-0.214 ± 0.13
same,promoter activity interaction Z-score,"26.6 µg/ml, genetic background: ΔmarA",-0.554 ± 0.18
same,promoter activity interaction Z-score,"26.6 µg/ml, genetic background: Δrob",-0.414 ± 0.15
same,promoter activity interaction Z-score,"26.6 µg/ml, genetic background: ΔsoxS",-0.421 ± 0.26
same,promoter activity interaction Z-score,"53.2 µg/ml, genetic background: wild type",-0.616 ± 0.21
same,promoter activity interaction Z-score,"53.2 µg/ml, genetic background: ΔmarA",-0.71 ± 0.041
same,promoter activity interaction Z-score,"53.2 µg/ml, genetic background: Δrob",-0.479 ± 0.089
same,promoter activity interaction Z-score,"53.2 µg/ml, genetic background: ΔsoxS",-0.523 ± 0.25
same,promoter activity interaction Z-score,"106.3 µg/ml, genetic background: wild type",-0.518 ± 0.15
same,promoter activity interaction Z-score,"106.3 µg/ml, genetic background: ΔmarA",-0.531 ± 0.2
same,promoter activity interaction Z-score,"106.3 µg/ml, genetic background: Δrob",-0.324 ± 0.025
same,promoter activity interaction Z-score,"106.3 µg/ml, genetic background: ΔsoxS",-0.498 ± 0.093
C[C@]12CC[C@H]3[C@@H](CCC4=CC(=O)CC[C@@]43C)[C@@H]1CC[C@@H]2O [Testosterone],promoter activity interaction Z-score,"18 µg/ml, genetic background: wild type",-0.549 ± 0.28
same,promoter activity interaction Z-score,"18 µg/ml, genetic background: ΔmarA",-0.238 ± 0.15
same,promoter activity interaction Z-score,"18 µg/ml, genetic background: Δrob",-0.5774 ± 0.0046
same,promoter activity interaction Z-score,"18 µg/ml, genetic background: ΔsoxS",-0.238 ± 0.058
same,promoter activity interaction Z-score,"36.1 µg/ml, genetic background: wild type",-0.712 ± 0.027
same,promoter activity interaction Z-score,"36.1 µg/ml, genetic background: ΔmarA",-0.0596 ± 0.21
same,promoter activity interaction Z-score,"36.1 µg/ml, genetic background: Δrob",-0.24 ± 0.17
same,promoter activity interaction Z-score,"36.1 µg/ml, genetic background: ΔsoxS",-0.368 ± 0.14
same,promoter activity interaction Z-score,"72.1 µg/ml, genetic background: wild type",-0.654 ± 0.22
same,promoter activity interaction Z-score,"72.1 µg/ml, genetic background: ΔmarA",-0.0306 ± 0.33
same,promoter activity interaction Z-score,"72.1 µg/ml, genetic background: Δrob",-0.303 ± 0.014
same,promoter activity interaction Z-score,"72.1 µg/ml, genetic background: ΔsoxS",-0.398 ± 0.14
same,promoter activity interaction Z-score,"144.2 µg/ml, genetic background: wild type",-0.399 ± 0.038
same,promoter activity interaction Z-score,"144.2 µg/ml, genetic background: ΔmarA",-0.0772 ± 0.21
same,promoter activity interaction Z-score,"144.2 µg/ml, genetic background: Δrob",-0.448 ± 0.17
same,promoter activity interaction Z-score,"144.2 µg/ml, genetic background: ΔsoxS",-0.258 ± 0.0049
